From PubChem BioAssay AID1209 (Sanford-Burnham Center for Chemical Genomics, 2008)
Screen size: about 190,000 compounds; about 810 (0.43%) were called active. The sample as a whole holds a higher share of actives than the screen did. Unmarked numbers belong to inactive results. No stated cut-off is given here; in the data, active means inhibition above about 50%; inactive means the rest.

molecular target: Mannose-6-phosphate isomerase (Homo sapiens) (UniProt P34949); assay: MPI enzyme activity inhibition – biochemical, fluorescence intensity, coupled assay, primary screen (AID 1209); conditions: purified PMI enzyme, at 20 µM, stronger effect = higher value;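 further: plate controls were DMSO vehicle for no effect and wells lacking substrate for full effect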
Sequence (P34949 whole entry, looked up): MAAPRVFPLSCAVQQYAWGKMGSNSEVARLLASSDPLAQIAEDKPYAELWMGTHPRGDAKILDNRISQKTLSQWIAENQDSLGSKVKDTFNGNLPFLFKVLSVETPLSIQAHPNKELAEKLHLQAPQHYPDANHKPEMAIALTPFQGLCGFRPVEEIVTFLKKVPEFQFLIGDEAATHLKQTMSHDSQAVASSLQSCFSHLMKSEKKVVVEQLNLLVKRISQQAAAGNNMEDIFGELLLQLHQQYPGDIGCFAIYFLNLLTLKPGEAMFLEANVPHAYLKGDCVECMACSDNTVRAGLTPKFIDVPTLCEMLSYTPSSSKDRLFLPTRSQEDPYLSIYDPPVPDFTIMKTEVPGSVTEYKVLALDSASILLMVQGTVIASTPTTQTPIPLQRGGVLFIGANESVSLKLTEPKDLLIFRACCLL

Row | Compound | inhibition
1 | CCN(C(=S)Nc1cccnc1)c1ccccc1 | 4%
2 | Cc1nn(Cc2ccc(Cl)cc2)c(C)c1NC(=O)c1noc2c1CCCCC2 | 15.5%
3 | CCc1ccccc1N(C(=O)Cn1nnc2ccccc21)C(C(=O)NCCOC)c1ccco1 (stereo not drawn) | 3.9%
4 | CCOc1ccccc1-c1c2cc(O)c(=O)cc-2oc2cc(O)c(O)cc12 | 46.2%
5 | CCOC(=O)c1c(C)c(C(=O)NCc2ccccc2OC)c(C)n1C | 11.8%
6 | COC(=O)c1ccc(Sc2ccc(Cl)cc2)c(N)c1 | 9.3%
7 | Cn1cnnc1SCc1nc(N)nc(Nc2ccccc2)n1 | 0.3%
8 | CCOC(=O)c1nnc(-c2ccc(C)cc2)nc1Oc1ccccc1Cl | 13.7%
9 | Oc1cccc(C=NCc2ccccc2)c1O | 49.6%
10 | O=c1cc(-c2ccccc2)c2ccccc2[nH]1 | 9.9%
11 | Cn1c(=O)n(Cc2ccc(F)cc2)c(=O)c2c1nc1n2CCCN1C1CCCCC1 | 6%
12 | Oc1c(Cl)cc(Cl)c2c1NCCC2 | 61.2% (active)
13 | O=C1NN=C(c2ccccc2)CC1c1ccc(Cl)cc1Cl (stereo not drawn) | 4.2%
14 | C[n+]1ccccc1C1CCCC/C1=N\Nc1ccc([N+](=O)[O-])cc1[N+](=O)[O-] (stereo not drawn) | -5.6%
15 | CC(Nc1oc(-c2ccco2)nc1C#N)c1ccccc1 (stereo not drawn) | 13.7%
16 | CCOC(=O)c1nn(-c2ccc(F)cc2)c(=O)c2c(N)scc12 | 40.7%
17 | COc1ccc2c(c1)Cc1sc(NC(=O)c3ccccc3)nc1-2 | 3.2%
18 | Cc1cc2cc(CN(CC3CCCO3)C(=S)NCc3ccco3)c(=O)[nH]c2cc1C (stereo not drawn) | 9%
19 | NC(=S)Nc1cc2ccccc2c2ccccc12 | 67.5% (active)
20 | COc1ccccc1NS(=O)(=O)c1cc(NC(C)=O)ccc1N1CCCCC1 | 52.7% (active)
21 | O=C(OCC(CO)OC(CO)n1ccc(=O)[nH]c1=O)c1ccccc1 (stereo not drawn) | 7.7%
22 | Cc1ccc(-n2c(=O)[nH]c3ncccc3c2=O)cc1 | 12.9%
23 | Cc1ccc(N2C(=O)NC(C(F)(F)F)(C(F)(F)F)C3=C2CC(C)(C)CC3=O)cc1 | 2.1%

Row | Compound | inhibition
24 | CCN(CC)S(=O)(=O)c1cccc(C(=O)N/N=C/c2cccc(O)c2O)c1 | 20%
25 | COc1ccccc1NC(=S)N1CCC(C(=O)c2ccc(F)cc2)CC1 | 1.3%
26 | COc1cc(CNc2ccc(N3CCCC3)cc2)cc(Cl)c1OC | 76.9% (active)
27 | CN1/C(=C/c2cc[n+](C)c3ccccc23)C=Cc2ccccc21 | 70.7% (active)
28 | COc1ccc(N=Cc2c(O)ccc3ccccc23)cc1 | 37%
29 | CCOc1ccc(NC(=S)Nc2cccnc2)cc1 | 27.8%
30 | Cc1ncc2c(c1OC(=O)c1ccc([N+](=O)[O-])cc1)COC(C)(C)OC2 | -1.9%
31 | NCCCNC(=O)c1ccc(/C=N/O)nc1 | 0.9%
32 | O=C(NNC(=O)c1sccc1-n1cccc1)c1ccc(F)cc1 | 0.7%
33 | Cc1cc(C(=O)NNC(=S)Nc2ccccc2C)cs1 | 70.7% (active)
34 | Fc1ccc(F)c(C2=NNC(=Nc3ccccc3F)SC2)c1 | 22.5%
35 | CCCn1nc(C(=O)NC2CCCc3ccccc32)c2ccccc2c1=O (stereo not drawn) | 6.9%
36 | O=C(CCCOc1ccccc1)N1CCN(c2ccccn2)CC1 | 0.9%
37 | COCCCn1c(-c2ccco2)nc2ccccc2c1=O | -0.1%
38 | O=C(COC(=O)Cc1ccc(Br)cc1)NC1CCCCC1 | -3.4%
39 | CCOC(=O)c1sc(N/N=C/c2ccccc2)nc1C | 60.3% (active)
40 | Oc1ccc(F)c2cccnc12 | 50.9% (active)
41 | COc1cccc2c1C(=O)c1ccc3ccccc3c1C2=O | -43.2%
42 | COc1ccc(OC)c(NC(=O)CCNS(=O)(=O)c2cccs2)c1 | 0.3%
43 | Oc1cccc(/C=N/N(Cc2ccccc2)c2ccccc2)c1 | 10%
44 | Cc1ccc(O)c(CP(=O)(c2ccccc2)c2ccccc2)c1 | -4.9%
45 | O=S1(=O)N=C(Nc2nncs2)c2ccccc21 | 23.3%
46 | COC(=O)CCSc1cc(NCCOC(C)=O)c([N+](=O)[O-])c2nonc12 | 4.9%

Row | Compound | inhibition
47 | Cc1nnc(N/N=C/c2ccc(-c3ccc(Br)cc3)o2)n1N | -11.5%
48 | O=C(CCCn1cnc([N+](=O)[O-])n1)Nc1ccc(Cl)cc1Cl | 8.7%
49 | COCCNC(=O)C(c1cccs1)N(C(=O)Cn1nnc2ccccc21)c1cccc(C(C)=O)c1 (stereo not drawn) | -2.6%
50 | CCOC(=O)c1c(C)oc2c1c1c(c3ccccc32)OCN(Cc2cccnc2)C1 | 71.9% (active)
51 | CCN1C(=O)S/C(=C/c2ccc(Sc3nc4ccccc4[nH]3)o2)C1=O | 56.4% (active)
52 | COCc1c(C#N)c(NCCc2ccccc2)nc(C)c1[N+](=O)[O-] | 11.3%
53 | COC(=O)c1cn(C(=O)c2ccc(C)cc2)c2ccccc12 | 12.6%
54 | COC(=O)CNC(=O)Cn1cnc2sc(C)c(S(=O)(=O)N3CCC(C)CC3)c2c1=O | -9%
55 | CCn1c(N)c(C(=O)NC)sc1=S | 67.3% (active)
56 | COc1cc2c(cc1OC)C1=C(C#N)CN(C3CCCCC3)CN1CC2 | 27.4%
57 | S=c1sc2c(Cl)ncnc2n1-c1ccccc1 | -30.4%
58 | O=[N+]([O-])c1c(NCCO)cc(N2CCN(Cc3ccc4c(c3)OCO4)CC2)c2nonc12 | 55.4% (active)
59 | C[C@](N)(Cc1ccc(O)c(O)c1)C(=O)O | 57.7% (active)
60 | CCn1c(CNC(=O)Cc2ccc(OC)cc2)nnc1SCCOc1ccccc1 | -11.5%
61 | CCOC(=O)c1ccc(CC(=O)c2ccc(O)c(O)c2O)o1 | 75% (active)
62 | Cc1ccc(Oc2ccc(NC(=O)c3ccco3)cc2)cc1 | 6.1%
63 | O=C(COC(=O)c1ccc(S(=O)(=O)N2CCCC2)cc1)Nc1cccnc1Cl | -7.2%
64 | O=C(NCC(O)c1ccc([N+](=O)[O-])cc1)c1cccc(S(=O)(=O)N2CCCC2)c1 (stereo not drawn) | 7.8%
65 | CCOC(=O)C1=C(C)N(C)C(=O)NC1c1cc2c(cc1[N+](=O)[O-])OCO2 (stereo not drawn) | 35.3%
66 | CCOC(=O)CC1C(=O)NCCN1C(=O)c1cccc(C(F)(F)F)c1 (stereo not drawn) | -0.3%
67 | O=C(Oc1ccc(C(=S)N2CCOCC2)cc1)c1ccccc1 | 3.3%
68 | CCOc1cccc(CNc2ccc(O)cc2)c1OCc1ccccc1Cl | 28.5%
